Screening results from PubChem BioAssay.
PI5P4Ka inh = PI5P4K alpha (human) kinase inhibition; P48426; PI5P4Kalpha enzyme, ADP-Glo luminescence, 60 min; hits give low values; max response, %; hit rate 1.2% among 330,000; AID 652105; active = max response of -50% or lower; inconclusive = between -30% and -50%; inactive = -30% or higher; also: value at the top dose of about 77 µM
Target sequence (P48426 whole entry, looked up): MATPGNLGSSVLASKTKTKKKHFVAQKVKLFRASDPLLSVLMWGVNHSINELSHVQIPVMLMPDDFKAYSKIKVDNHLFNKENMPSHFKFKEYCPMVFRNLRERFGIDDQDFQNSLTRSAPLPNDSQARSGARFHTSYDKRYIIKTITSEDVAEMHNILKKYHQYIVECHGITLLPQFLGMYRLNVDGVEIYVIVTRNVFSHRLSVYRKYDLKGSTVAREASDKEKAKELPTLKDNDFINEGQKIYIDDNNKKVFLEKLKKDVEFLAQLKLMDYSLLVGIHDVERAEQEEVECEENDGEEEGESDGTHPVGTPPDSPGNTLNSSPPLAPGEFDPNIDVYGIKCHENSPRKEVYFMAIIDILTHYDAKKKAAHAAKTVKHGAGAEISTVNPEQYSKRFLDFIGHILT
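Compounds were pin-transferred onto PI5P4Kalpha and substrate in HEPES pH 7.4 buffer with EGTA, CHAPS and 5% DMSO. ATP (5 microM final) started the reaction, which ran 60 minutes at room temperature before ADP-Glo detection.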
D3 ag = activates the human D3 dopamine receptor | AID 652048 | P35462 | max activation, % | hit rate 0.58% among 410,000 | D3R DiscoveRx beta-arrestin cells, luminescence, 90 min; in the data active = max activation above about 30%
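Cells at 1500/well, incubated overnight, then treated with pinned compounds (dopamine as control) for 90 min at 37 degrees C. DiscoveRx reagent added for 30 - 60 minutes at room temperature; luminescence read.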
PI4K2A inh = PI4K2A (human) kinase inhibition. AID 1346378. purified PI4K2A, ADP-Glo luminescence, 1 h; hits give low values. hit rate 0.13% among 420,000. Q9BTU6. activity change, negative = inhibition, % at 76.9 µM; in the data active = activity change below about -50%; inconclusive = mostly about -30% to -49%
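In this quantitative HTS, ADP production by PI4K2A was quantified luminescently after 1 h at ambient temperature; 100 microM adenosine served as plate-quality control.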
LDHA inh = inhibitors of human lactate dehydrogenase A; purified LDHA, NADH/diaphorase-resazurin fluorescence; hits give low values; P00338; AID 1347041; activity change, % (values are at about 110 or 230 µM); hit rate 0.15% among 480,000; in the data active = activity change below about -30%; inconclusive = mostly about -25% to -30%
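Human LDH5 at 2 nM final in Tris HCl pH 7.4 with 0.06 mM NADH and 0.2 mM pyruvate, reacted 5 minutes at room temperature. Remaining NADH coupled via diaphorase/resazurin; resorufin fluorescence read at 0 and 20 minutes, normalized to enzyme-free and DMSO wells.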
D3 antag = D3 dopamine receptor (human) antagonism | max response, negative = inhibition, % | P35462 | D3R cells, DiscoveRx beta-arrestin luminescence, antagonist mode; hits give low values | hit rate 2.5% among 360,000; in the data active = max response below about -50%; inconclusive = no clear call, values can overlap the other calls
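Cells plated overnight at 1500 cells/well, then exposed to library compounds with dopamine controls for 90 minutes at 37 degrees C. DiscoveRx reagent added for 30–60 minutes at room temperature; luminescence read, quantitative HTS format.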
A number is an active result; 0 = inactive; ? = inconclusive; - = no result given; ! = not confirmed by another sample. Sampled rows, rich in hits. Any-hit rate of the full collection: about 3.3%.

SMILES	PI5P4Ka inh	D3 ag	PI4K2A inh	LDHA inh	D3 antag
CC(=O)Nc1sc2c(c1-c1nc3ccccc3s1)CCN(C(C)C)C2	0	0	0	0	-116
CN(C)CCN1CCN(C2CN(Cc3cn(Cc4ccc(Cl)cc4)nn3)S(=O)(=O)C2)CC1 (stereo not given)	0	0	0	0	-50.6
Cc1nc(NCc2ccccc2)sc1C(=O)NCC(C)C	-	-	-	0	-
CC1CCc2c(nc3nc[nH]n3c2=O)C1 (stereo not given)	0	0	0	0	-53.1
CCOC(=O)C1CCCN(CCC(=O)Nc2ccc(Br)cc2)C1 (stereo not given)	0	0	0	0	-50.3
Cn1c(=O)[nH]c(=O)c2c1nc(Sc1ncccn1)n2CCc1ccccc1	-	-	-	0	-
Cc1ccc(C)c(S(=O)(=O)CCN2CCN(c3cccc(Cl)c3)CC2)c1	-	-	-	0	-
CCOC(=O)c1sc(=S)n(-c2cccc(SC)c2)c1N	-	-	-	0	-
Cn1c(=O)[nH]c(=O)c2c1nc(N)n2CC(O)COc1ccc(Cl)cc1Cl (stereo not given)	-	-	-	0	-
O=C(NCCc1ccccn1)c1ccc(OC2CCN(CCc3ccccc3)CC2)cc1	0	0	0	0	-61.6
CCOC(=O)C1CCCN(CCC(=O)Nc2ccc3c(c2)CCC3)C1 (stereo not given)	-	0	0	0	-55.7
O=C(CCc1ccccc1)NNC(=S)NCc1ccc(Cl)cc1	0	0	0	0	0
CCCOc1ccc(/C=C2/C(=O)ON=C2C)cc1OCC	0	0	0	0	0
CC(=O)N1CCc2cc(C(=O)CN3CCN(c4cccc(Cl)c4)CC3)ccc21	0	0	0	0	-50
N#Cc1ccc(C(=O)NC(c2ccccc2)c2cccs2)cc1 (stereo not given)	-	-	-	0	-
CS(=O)(=O)c1ccc(C(=O)OCC(=O)NC23CC4CC(CC(C4)C2)C3)cc1[N+](=O)[O-]	0	0	0	0	-58
COc1cccc(CNc2nc(NCc3cccc(OC)c3)n(S(=O)(=O)c3ccccc3)n2)c1	-	-	-	0	-
O=C(N/N=C/c1ccc([N+](=O)[O-])s1)c1ccccc1	0	0	0	-63	?
COc1ccc(C[C@H]2CN3C(=NC[C@@H]3Cc3ccccc3)N2CCNC(=O)c2ccc(C)c(Br)c2)cc1	0	0	0	0	-99.7
CC1CCc2nc3ccccc3c(C(=O)OCC3CCCO3)c2C1 (stereo not given)	-	-	-	0	-
O=C(CCc1nc2sc3c(c2c(=O)[nH]1)CCC3)N1CCCCC1	-	-	-	0	-
CC(=O)Oc1ccc([C@@H]2COc3c(ccc4c3C=CC(C)(C)O4)C2)c(OC(C)=O)c1	0	37.8	0	0	0
Cc1coc2c1C(=O)C(=O)c1c-2ccc2c1CCCC2(C)C	-52	0	0	0	0
O=C(c1cc(O)c(O)c([N+](=O)[O-])c1)c1ccccc1F	-66	0	0	0	0
OC(COc1ccccc1)CN1CCOCC1 (stereo not given)	-	0	0	0	0
SMILES	PI5P4Ka inh	D3 ag	PI4K2A inh	LDHA inh	D3 antag
Cc1ccc(NCc2nc3ccccc3n2C)cc1	0	0	0	0	0
Cc1cccc(NC(=O)C(=O)NC2CCC(C(C)(C)C)CC2)c1 (stereo not given)	-	-	-	0	-
Cc1ccccc1-c1csc(N)n1	0	0	0	0	0
COc1ccccc1N=Nc1ccc(O)c2ncccc12	?	0	?	0	-89.6
CC(C)CNC(=O)CN1CCN(C(=O)c2cc3ccccc3[nH]2)CC1	-	-	-	0	-
O=C(Nc1cccc(S(=O)(=O)N2CCCCC2)c1)c1nc(-c2ccccc2)n(-c2ccccc2)n1	-	-	-	0	-
O=C(NCCCN1CCOCC1)c1cccc(NC(=O)c2ccccc2)c1	0	0	0	0	0
COc1ccc2oc(=O)cc(CN3CCN(Cc4ccccc4)CC3)c2c1	0	0	0	0	-54
CC(CN(C)Cc1ccccc1)OC(=O)c1cccs1 (stereo not given)	-	0	0	0	-76.4
O=S(=O)(Nc1cccc2cccnc12)c1ccc(S(=O)(=O)N2CCCC2)cc1	-	0	0	0	-72.4
CNCCCCOc1ccccc1-c1ccccc1	0	0	0	0	-75.9
Cc1ccc2nc(-c3cccc(Cl)c3)cc(C(=O)O)c2c1	-	-	-	0	-
Brc1ccc(COc2ccc(-n3cnnn3)cc2)cc1	-	-	-	0	-
COc1ccc(-c2cc(NC(=O)c3ccc4c(c3)NC(=O)CCS4)ccc2OC)cc1	-	-	-	0	-
CC(=O)NS(=O)(=O)c1ccc(NC(=O)/C=C/c2ccc(C)o2)cc1	?	0	0	0	0
CC(=O)Nc1ccccc1NC(=O)C/C(C)=N/NC(=O)c1ccc([N+](=O)[O-])c(Cl)c1	0	0	0	0	-58
Cn1ncc2c(N3CCN(c4ccccc4F)CC3)ncnc21	-	30!	0	0	0
Cc1c(C(=O)OCC2CCCO2)[nH]c2c1C(=O)CC(c1ccco1)C2 (stereo not given)	-76.0	0	-53.5	0	0
COc1ccc(Cn2c(CO)cnc2SCc2ccc(F)cc2)cc1	-	0	0	0	-
Nc1nnc(CC(=O)N/N=C/c2ccc(-c3ccc(F)cc3)o2)s1	0	0	0	0	0
COc1ccc(CCNC(=O)COC(=O)c2cccnc2Nc2cccc(C(F)(F)F)c2)cc1	-	-	-	0	-
CCOc1ccc(C(=O)CCC(=O)OCC(=O)c2ccc(OC)c(Br)c2)cc1	-	-	-	0	-
CCOC(=O)C1CCCN(CCC(=O)Nc2ccc(Br)c(C)c2)C1 (stereo not given)	0	0	0	0	-54.4
COc1ccccc1N1CCN(CCCNC(=O)Nc2ccccc2)CC1	0	0	0	0	0
COc1ccc2nc(-c3ccccc3)cc(OC)c2c1	0	33	0	0	0
SMILES	PI5P4Ka inh	D3 ag	PI4K2A inh	LDHA inh	D3 antag
CSc1ccccc1C(=O)Nc1cccc(F)c1	-	-	-	0	-
CN(C)/C=C/c1c([N+](=O)[O-])c2ccc(O)cc2n1-c1ccccc1	-58.9	0	0	0	?
COc1ccc(Cl)cc1C(=O)NCCCN1CCOCC1	0	0	0	0	0
CCn1c2ccccc2c2cc(C=NNC(=O)CSc3nc4ccccc4c(=O)n3-c3ccccc3)ccc21	-	-	0	-	-
O=C(COC(=O)c1ccccc1NCCO)NCCC1=CCCCC1	0	0	0	0	-64
CCCC(c1nnnn1C1CCCCC1)N1CCN(c2ncccn2)CC1 (stereo not given)	0	0	0	0	?
O=C(/C(=C/c1ccc(O)cc1)c1nc2ccccc2s1)c1ccccc1	-	-	-	0	-
CCCCCCSc1cc(-c2nc3ccc(C)cn3c2NCCCC)ccc1OC	0	70.9	0	0	0
Cc1cc(C)cc(N(CC(=O)Nc2c(C)cc(C)cc2C)S(=O)(=O)c2c(C)nn(C)c2C)c1	-	77.6	0	0	-
O=C(COc1ccc(Br)cc1)N/N=C1/SCC(=O)N1Cc1ccco1	-67	0	0	0	0
Cc1ccc(C2C(C(=O)c3cc4ccccc4o3)=C(O)C(=O)N2CCN2CCOCC2)o1 (stereo not given)	0	0	0	0	-56
CC1=C(C(=O)OCC(Cl)(Cl)Cl)N2C(=O)C(NC(=O)Cc3ccccc3)C2SC1 (stereo not given)	0	0	0	0	0
O=c1ccn([C@@H]2O[C@H](CNCc3ccccc3)[C@@H](O)[C@H]2O)c(=O)[nH]1	0	0	0	0	0
